Test results: PubChem BioAssay (NCI)
About 83,000 compounds went through this panel and 20% of them were active in at least one assay; those are over-represented in the sample as a whole.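 Single-dose data. Exposure time 48 hours. Values below 10 considered active.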 A number with no mark means an inactive call. The source made the active and inactive calls.

How the values were obtained:
Test in all cases: NCI-60 one-dose screen, 48 h (100 = growth as untreated, 0 = no growth, -100 = all killed)
SR leukemia = details: 10 µM unless noted
RPMI-8226 leukemia = details: 10 µM unless noted
OVCAR-5 ovarian = details: 10 µM unless noted
OVCAR-4 ovarian = details: 10 µM unless noted
SK-OV-3 ovarian = details: 10 µM unless noted
IGROV1 ovarian = details: 10 µM unless noted
OVCAR-3 ovarian = details: 10 µM unless noted
NCI/ADR-RES ovarian = details: 10 µM unless noted
T-47D breast = details: 10 µM unless noted
BT-549 breast = details: 10 µM unless noted
MDA-MB-435 melanoma = details: 10 µM unless noted
SW-620 colon = details: 10 µM unless noted
MCF7 breast = details: 10 µM unless noted
HCT-116 colon = details: 10 µM unless noted
HCC-2998 colon = details: 10 µM
KM12 colon = details: 10 µM unless noted
HS 578T breast = details: 10 µM

| SMILES | growth (SR leukemia) | growth (RPMI-8226 leukemia) | growth (OVCAR-5 ovarian) | growth (OVCAR-4 ovarian) | growth (SK-OV-3 ovarian) | growth (IGROV1 ovarian) | growth (OVCAR-3 ovarian) | growth (NCI/ADR-RES ovarian) | growth (T-47D breast) | growth (BT-549 breast) | growth (MDA-MB-435 melanoma) | growth (SW-620 colon) | growth (MCF7 breast) | growth (HCT-116 colon) | growth (HCC-2998 colon) | growth (KM12 colon) | growth (HS 578T breast) |
| --- | --- | --- | --- | --- | --- | --- | --- | --- | --- | --- | --- | --- | --- | --- | --- | --- | --- |
| O=C(NOCCO)c1cc(CN2OCCCC2=O)c(F)c(F)c1Nc1ccc(I)cc1F | 65.6% | 78.8% | 20.2% | 64.5% | 52.3% | 21.2% | 103% | 58.1% | 67.6% | 80.5% | 36.9% | 24.1% | 88.7% | 13.9% | -18.6% (active) | 26.6% | – |
| COc1ccc(C(=O)N2c3ccccc3Sc3ccccc32)c(F)c1 | 23% | 18.6% | 62.1% | 49.2% | 38.3% | 54.8% | -7.19% (active) | 1.71% (active) | 40.2% | 22.7% | -37.6% (active) | 15% | 24.2% | 20.1% | 30.3% | – | 15.9% |
| Cc1cc2c(-c3nc4ccccn4c3NC3CCCCC3)c(O)c(O)cc2c(O)c1-c1c(C)cc2c(-c3nc4ccccn4c3NC3CCCCC3)c(O)c(O)cc2c1O | 25.8% | 31.6% | 33.7% | 27.4% | 41.5% | 36.2% | 32.4% | 71.9% | 11.9% | 30.1% | 27.5% | 28.9% | 43% | – | 46.2% | 29.6% | 21.9% |
| CN1C/C=C\CCOc2cccc(c2)-c2ccnc(n2)Nc2cccc(c2)C1 | -29.1% (active) | -42.5% (active) | 6.02% (active) | -28.5% (active) | -17.2% (active) | -44.9% (active) | 3.03% (active) | -29% (active) | -42.4% (active) | -69.4% (active) | -85.2% (active) | -5.5% (active) | -33% (active) | -50% (active) | -40% (active) | -53.3% (active) | – |
| COc1ccc(-c2cnc(-c3ccc(Cl)cc3)[nH]2)cc1OC | 42.7% | 33.1% | 98.2% | 89.9% | 94.6% | 52.5% | 103% | 106% | 84.7% | 132% | 128% | 95.9% | 93.9% | 98.6% | 112% | 97.3% | 93.5% |
